Screening results as filed in PubChem.
Hits are enriched below; roughly 0.45% of the tested compounds scored in any of these assays.
pAkt inh – inhibitors of Akt phosphorylation. actives 0.32% (n = 360,000). AID 651550. Neuro2A IGF-stimulated pAkt S473 HTRF, 20 min; active compounds read low. activity change, % for hits at 50 µM; in the data active = activity change below about -80%; inconclusive = mostly about -51% to -80%
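Neuro2A cells in DMEM with 0.5% FBS, overnight at 37 deg C, given compound at single 50 µM final, then IGF (6 nM final) for 20 min at 37 deg C. Lysed; phospho-Akt Ser473 by HTRF after 24 h, 665/615 ratio.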
CXXC DNA block – inhibitors of human MLL CXXC domain-DNA interaction | Q03164 | MLL-CXXC / FITC-HOXA9 DNA fluorescence polarization | Potency, µM (series often up to 115 µM), hits mostly inhibitors | actives 0.037% (n = 290,000); active = well fitted inhibition curve with a large enough effect in the polarisation, with a control signal flat, not every such curve was filed as active; inconclusive = small, poorly fitted or top-dose-only effect, or effect the other way, or a change in a side signal; inactive = no such curve, though single readings can be large or run the other way; the % refers to the polarisation
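Steps: dispense CXXC domain solution (7 uM) → pin compounds or unlabeled HOX-A9 DNA control → 5 min ambient → add FLSN-HOX-A9 solution (50 nM) → spin → 30 min ambient → fluorescence polarization. Tris pH 7.5/NaCl/DTT/BSA buffer.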
S-ASM inh – inhibitors of human secretory acid sphingomyelinase. P17405. Potency, µM (top dose mostly 57.5 µM), hits mostly inhibitors. actives 0.006% (n = 340,000). placental ASM, HMU-PC fluorogenic substrate, 60 min. AID 504937; active = well fitted inhibition curve with a large enough effect; inconclusive = small, poorly fitted or top-dose-only effect; inactive = no such curve, though single readings can be large or run the other way
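Steps: dispense placental human ASM, pin compound, wait 10 min at room temperature, add HMU-PC0 substrate at 9 uM final, incubate 60 min at 37 °C, add stop solution raising pH to 10, read fluorescence.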
MBNL1 CUG block – inhibitors of human MBNL1 binding to CUG repeat RNA; Q9NR56; TR-FRET MBNL1-His/biotin-(CUG)12 binding, 665/545 ratio; Potency, µM (highest dose often 57.5 µM), usual class: inhibitors; actives 0.036% (n = 280,000); active = well fitted inhibition curve with a large enough effect in the signal ratio, with a control signal flat, not every such curve was filed as active; inconclusive = small, poorly fitted or top-dose-only effect, or effect the other way, or a change in a side signal; inactive = no such curve, though single readings can be large or run the other way; the % refers to the signal ratio
Target sequence (Q9NR56 whole entry, looked up): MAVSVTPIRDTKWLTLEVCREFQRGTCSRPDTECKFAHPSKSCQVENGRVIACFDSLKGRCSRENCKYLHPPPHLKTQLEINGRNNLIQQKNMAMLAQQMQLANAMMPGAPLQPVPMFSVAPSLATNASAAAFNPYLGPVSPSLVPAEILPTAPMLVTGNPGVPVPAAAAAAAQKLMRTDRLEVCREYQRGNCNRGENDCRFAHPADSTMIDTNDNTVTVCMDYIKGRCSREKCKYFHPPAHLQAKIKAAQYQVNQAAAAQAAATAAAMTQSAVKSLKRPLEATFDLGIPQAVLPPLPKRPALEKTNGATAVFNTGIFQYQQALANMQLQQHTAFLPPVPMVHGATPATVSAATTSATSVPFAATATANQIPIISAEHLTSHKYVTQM
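Ratiometric TR-FRET (665 over 545 nm, excitation 340 nm) tracks disruption of MBNL1-His/biotin-(CUG)12 complex after 60 min at room temperature, with compounds at 92 nM to 58 uM final.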
Menin MLL FP FL – displaces fluorescein MLL peptide from human menin; FP activity change, % at 61.4 µM; AID 1766; Fluorescence polarization, fluorescein-MLL peptide displacement from menin; 290,000 tested, under 10 active; active = well fitted curve in the direction sought with a large enough effect in the polarisation, not every such curve was filed as active; inconclusive = small, poorly fitted or top-dose-only effect, or effect the other way, or a change in a side signal; inactive = no such curve, though single readings can be large or run the other way; the % refers to the polarisation
Menin-MLL TR inh – menin-MLL binding inhibition, Texas Red mutant peptide. O00255. Potency, µM (titrated, usually from 61.6 µM), actives largely listed as inhibitors. Menin + Texas Red MLL mutant peptide, fluorescence polarization. actives 0.23% (n = 270,000); active = well fitted inhibition curve with a large enough effect in the polarisation, with a control signal flat, not every such curve was filed as active; inconclusive = small, poorly fitted or top-dose-only effect, or effect the other way, or a change in a side signal; inactive = no such curve, though single readings can be large or run the other way; the % refers to the polarisation
Numbers stand for hits; i = inactive; ? = inconclusive; nt = not tested or not shown; [ ] = remark or other dose.

SMILES | pAkt inh | CXXC DNA block | S-ASM inh | MBNL1 CUG block | Menin MLL FP FL | Menin-MLL TR inh
O=C(Oc1ccc(OC(=O)c2ccco2)c(S(=O)(=O)c2ccc(Br)cc2)c1)c1ccco1 | i | i | i | i | i | 10µM
O=C(COc1ccc2c(c1)OCO2)Nc1ccc2c(c1)oc1ccccc12 | -96% | i | i | i | i | ?
Cn1c(C(=O)N2CCOCC2)cnc1Sc1ncc(C(F)(F)F)cc1Cl | -114% | i | i | i | i | i
O=C1CC(N2CCN(c3ccc(F)cc3)CC2)C(=O)N1Cc1cccs1 (stereo not drawn) | i | i | i | i | i | ?
Cc1nc2c(c(=O)n1CCC1=CCCCC1)c1nc3ccccc3nc1n2/N=C/c1ccccc1 | i | i | i | i | i | i
COc1ccc(Cc2nnc(Nc3ccc(C)cc3C)[nH]c2=O)cc1 | -122% | i | i | i | i | i
CC(NC(=O)c1ccc(S(=O)(=O)N(C)C)cc1)c1ccccc1 (stereo not drawn) | -90% | i | i | i | i | i
CCCCSCc1[nH]c(=O)[nH]c1C(=O)CCCCC(=O)OCC | i | i | i | ? | i | i
CC(NC(=O)c1ccc(S(=O)(=O)N(C)C)cc1)c1ccc(-n2ccnc2)cc1 (stereo not drawn) | i | i | i | i | i | i
CN1C(=O)NC(NS(=O)(=O)c2ccc(N)cc2)(C(F)(F)F)C1=O (stereo not drawn) | i | i | i | i | i | i
Cc1cc(C#N)c2ccccc2n1 | -109% | i | i | i | i | i
Cc1ccc(S(=O)(=O)/N=C2\C=C(Nc3cccc(C(=O)O)c3)C(=O)c3ccccc32)cc1 | i | ? | i | ? | i | ?
CCC(c1ccccc1)c1nnc(NC(=O)c2ccco2)s1 (stereo not drawn) | i | i | i | i | i | nt
CCOC(=O)c1cc(-c2ccc(N3CCOCC3)cc2)nn1-c1ccc(F)cc1F | i | i | 28µM | i | i | i
C=CCn1c(C)cc(C)c(C#N)c1=O | i | i | i | i | i | ?
CC(C)C[C@H](NC(=O)CC[C@H]1O[C@@H](n2ccc(=O)[nH]c2=O)[C@H](O)[C@@H]1O)C(=O)O | i | nt | nt | nt | nt | nt
CCCNS(=O)(=O)c1ccc(OCC(=O)NCc2ccc3c(c2)OCO3)cc1 | -102.0% | i | i | i | i | i
C=CCn1c(-c2csc(-c3ccccc3)n2)n[nH]c1=S | -106% | i | i | i | i | i
CSc1nc(-c2ccc(Cl)cc2)nn1S(=O)(=O)c1ccccc1 | -115% | i | i | i | i | i
COc1ccccc1CNc1nc2cc(-c3ccsc3)sc2c(=O)n1C | i | nt | nt | nt | nt | nt
O=C(CN1CCN(S(=O)(=O)c2ccc3ccccc3c2)CC1)Nc1ccc(N2CCOCC2)cc1 | i | i | i | i | i | i
CCN1C(=NCc2cc(OC)c(OC)c(OC)c2)N[C@@H](c2ccccc2)[C@H](C(=O)OC)[C@H]1C | nt | i | nt | i | i | i
CCN(CC)S(=O)(=O)c1ccc(NC(=O)C2COc3ccccc3O2)cc1 (stereo not drawn) | -121% | i | i | i | i | i
Cc1cc(C)c(C#N)c(SCCS(=O)(=O)Cc2ccc(Cl)cc2)n1 | -91% | i | i | i | i | ?
N#CC1(C#N)C(c2ccccc2)OC23CCCCC2C1(C#N)C(=N)O3 (stereo not drawn) | i | ? | i | nt | ? | i
SMILES | pAkt inh | CXXC DNA block | S-ASM inh | MBNL1 CUG block | Menin MLL FP FL | Menin-MLL TR inh
CC/C(=N\n1nnnc1Nc1ccccc1)c1ccccc1 | -113% | i | i | i | i | i
CCOc1cc(N2CCOCC2)c(OCC)cc1NC(C)C(=O)N1CCN(CC)CC1 (stereo not drawn) | i | i | i | ? | i | 31.6µM
O=S(=O)(c1cccs1)N1CCN(C/C=C/c2ccccc2)CC1 | -118% | i | i | i | i | i
COc1cccc(CN2CCN(C(c3ccccc3)c3ccccc3)CC2)c1O | i | i | i | i | i | i
COc1ccc(Nc2nc(NCc3ccco3)nc(N/N=C/c3ccccc3F)n2)cc1 | i | i | i | i | i | ?
CCOC(=O)c1nnn(-c2nonc2N)c1-c1ccc(OC)cc1 | -110% | i | i | i | i | i
COc1cccc(N2CCN(C(c3ccccn3)c3nnnn3C(C)(C)C)CC2)c1 (stereo not drawn) | -105% | i | i | i | i | i
COc1ccc(Cc2nnc(SCC(=O)Nc3ccc(C)cc3C)[nH]c2=O)cc1 | i | nt | i | nt | nt | nt
Cc1[nH]c(=O)[nH]c1C(=O)CCCCC(=O)O | i | i | i | 0.0891µM | i | i
CN(CC(=O)Nc1ccc(F)cc1)C(=O)CSc1nccn1C | i | nt | i | nt | nt | nt
N#CCCN(C(=O)COC(=O)Cc1c[nH]c2ccccc12)c1ccccc1 | i | nt | i | nt | nt | nt
CCCCn1c(C(C)NC(=O)c2cccs2)nc2ccccc21 (stereo not drawn) | -103% | i | i | i | i | i
CCCn1c(NC(=O)c2ccc(Br)cc2)nc2ccccc21 | -87% | i | i | i | i | i
Cc1cccc(C(=O)Nc2ccc(NC(=O)Cc3ccc(Cl)cc3)cc2)c1 | i | i | i | i | i | ?
COc1ccc(/C=N/NC(=O)c2cc(-c3ccc(C)cc3C)nc3ccccc23)cc1COC(C)=O | -89% | i | i | i | i | i
N#CC1=C(N)OC2=C(C(=O)CCC2)C1c1ccoc1 (stereo not drawn) | i | i | i | i | i | i
Cc1ccc(C)c(Cn2nnc3c(=O)[nH]c(C4CCCN(C(=O)CC(C)C)C4)nc32)c1 (stereo not drawn) | i | i | i | i | i | ?
CCOc1ccc(NC(=O)CN2CCN(CC(=O)Nc3ccc(F)cc3)CC2)cc1 | -117% | i | i | i | i | i
O=C(NC(=S)Nc1nc(-c2cccc3ccccc23)cs1)c1cc2ccccc2o1 | i | i | i | i | i | 25µM
COc1cc(C(=O)OCC(=O)N2CCCC2)cc2c1OCCO2 | i | nt | i | nt | nt | nt
CC(C)C(NC(=O)OC(C)(C)C)C(=O)N1CCCC1C(=O)NC(Cc1ccccc1)C(N)=O (stereo not drawn) | -112% | i | i | i | i | nt
COc1ccc(C(=O)Nc2ccccc2C(=O)NC(Cc2ccc(O)cc2)C(=O)NNC(=O)c2ccncc2)cc1 (stereo not drawn) | i | i | i | i | i | ?
O=C(CCNC(=O)c1ccccc1)OCC(=O)c1cccc(Cl)c1 | i | i | i | i | i | i
CSCCC(NC(=O)c1cc(C)oc1C)C(=O)O (stereo not drawn) | nt | i | i | i | i | i
Cc1onc(-c2ccccc2)c1C(=O)Nc1cccc2nsnc12 | -120% | i | i | i | i | i
CSCCC(NC(=O)OC(C)(C)C)C(=O)Oc1ccc2c(=O)c(-c3ccc4c(c3)OCCO4)coc2c1 (stereo not drawn) | -85% | i | i | i | i | i
CN(C(=O)CSc1nnnn1-c1ccccc1)C1CCS(=O)(=O)C1 (stereo not drawn) | i | i | i | i | i | i
N#CC1=C(N)OC2=C(C(=O)CC(c3ccco3)C2)C1c1ccc(OCc2c(F)cccc2Cl)cc1 (stereo not drawn) | -112% | i | i | i | nt | nt
N#CC(C#N)C(c1ccsc1)c1c(-c2ccccc2)[nH][nH]c1=O (stereo not drawn) | -108% | i | i | i | i | i
CCC(c1nnnn1CC1CCCO1)N(CCCO)Cc1cc2cccc(C)c2[nH]c1=O (stereo not drawn) | i | i | i | i | i | i
